Test [1] has as its target Bile acid receptor (Homo sapiens) (UniProt Q96RI1). The test can be described thus: ATG_IR1_CIS: Attagene CIS-FACTORIAL HepG2 Assay for human Nuclear Receptor Subfamily 1 Group H Member 4 (NR1H4), IR1 submotif (AID 2282946). The note with it: IR1 reporter transcription, actives raise or lower the signal. An outline of the steps: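 Fluorescence of capillary-separated, HpaI-digested RT-PCR reporter products gave IR1-element mRNA induction in HepG2 cells 24 h after dosing. Endogenous transcription factors drove the cis-regulated reporters; activity was fitted bidirectionally against DMSO.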

A short description of test [2]: ATG_GRE_CIS: Attagene CIS-FACTORIAL HepG2 Assay for human Glucocorticoid Response Elements (GRE) (AID 2282947). The note with it: HepG2 GRE cis-reporter, Attagene multiplex mRNA; actives raise or lower the signal. An outline of the steps:
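Read-out: fluorescent reporter-transcript fragments separated by capillary electrophoresis after RT-PCR. Transiently transfected HepG2 cells carrying cis-element-driven reporter units were dosed for 24 h; gain or loss of signal fitted against DMSO control.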

The nature of test [3]: ATG_ISRE_CIS: Attagene CIS-FACTORIAL HepG2 Assay for human Interferon Regulatory Factor 1 (IRF1) binding to an Interferon-Stimulated Response Element (ISRE) (AID 2282948). The note with it: HepG2 ISRE cis-reporter (Attagene), mRNA transcription readout; actives raise or lower the signal. The procedure, abridged: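 Endogenous transcription factor activity read as reporter transcript abundance via RT-PCR and capillary electrophoresis. HepG2 cells transiently transfected, 24 h chemical exposure. Gain or loss fitted against DMSO baseline.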

Test [4] can be described thus: ATG_M_32_CIS: Attagene CIS-FACTORIAL HepG2 Assay for M32 Transcription Factor (Internal Marker) (AID 2282949).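 Note: background control marker of the multiplexed CIS panel rather than a real target.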 Particulars: HepG2 Attagene cis-factorial M32 reporter, mRNA; actives raise or lower the signal. The procedure, abridged:
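Using DMSO as baseline, bidirectional curve fits were applied to reporter mRNA signals. These came from transiently transfected HepG2 cells exposed for 24 h, with RNA analysed by RT-PCR, FAM primer extension, HpaI digestion and CE.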

Test [5] is described as follows: ATG_M_06_CIS: Attagene CIS-FACTORIAL HepG2 Assay for M06 Transcription Factor (Internal Marker) (AID 2282950). Particulars: HepG2 Attagene CIS-FACTORIAL M06 internal marker reporter; actives raise or lower the signal. The procedure, abridged:
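One of many multiplexed endpoints: HepG2 reporter mRNA after 24 h dosing, detected by RT-PCR and capillary electrophoresis fluorescence; gain or loss of signal analysed against DMSO.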

Test [6] deals with Hypoxia-inducible factor 1-alpha (Homo sapiens) (UniProt Q16665). Briefly: ATG_HIF1a_CIS: Attagene CIS-FACTORIAL HepG2 Assay for human Hypoxia Inducible Factor 1 (HIF1A) (AID 2282951). Particulars: HepG2 Attagene cis-factorial HIF1a reporter transcription; actives raise or lower the signal. An outline of the steps:
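In this multiplexed cell assay, HepG2 cells bearing transfected cis reporters are dosed for 24 h and reporter mRNA is read by RT-PCR plus capillary electrophoresis; signal increases and decreases are both scored against DMSO.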

The target in test [7] is Hepatocyte nuclear factor 6 (Homo sapiens) (UniProt Q9UBC0). Briefly: ATG_HNF6_CIS: Attagene CIS-FACTORIAL HepG2 Assay for human Hepatocyte Nuclear Factor 6 (HNF6) (AID 2282952). Particulars: HepG2 Attagene cis-factorial HNF6 reporter transcription; actives raise or lower the signal. An outline of the steps:
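Activity values derive from bidirectional fitting against DMSO of reporter mRNA levels, measured by capillary electrophoresis of labelled RT-PCR products from HepG2 cells exposed 24 h.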

The target of test [8] is Heat shock factor protein 1 (Homo sapiens) (UniProt Q00613). Briefly: ATG_HSE_CIS: Attagene CIS-FACTORIAL HepG2 Assay for human Heat Shock Transcription Factor 1 (HSE) (AID 2282953). Particulars: HepG2 HSE cis-reporter, Attagene RNA transcription; actives raise or lower the signal. An outline of the steps:
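Using HepG2 with transfected cis-driven reporter constructs, compound effects on endogenous factor activity are scored as reporter mRNA change at 24 h. Detection: RT-PCR, HpaI digestion, capillary electrophoresis; bidirectional fitting to DMSO.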

Test [9] is described as follows: ATG_MRE_CIS: Attagene CIS-FACTORIAL HepG2 Assay for human Metal Responsive Element (MRE) (AID 2282954). Particulars: HepG2 MRE cis-reporter transcription, Attagene multiplex; actives raise or lower the signal. The procedure, abridged: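 RT-PCR/capillary electrophoresis readout of reporter mRNA, 24 h post-dosing, in HepG2 cells transfected with multiplexed cis-regulated reporter constructs. Gain or loss of signal fitted bidirectionally against DMSO baseline.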

The nature of test [10]: ATG_PBREM_CIS: Attagene CIS-FACTORIAL HepG2 Assay for human Phenobarbital-responsive Enhancer Module (PBREM) (AID 2282955). Particulars: HepG2 PBREM cis-reporter, Attagene multiplexed transcription; actives raise or lower the signal. An outline of the steps:
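After a 24 h incubation with test chemical, transfected HepG2 cells yield total RNA; reporter-specific RT-PCR products are fluorescently labelled, HpaI-digested and resolved by capillary electrophoresis against ROX size standards.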

Test [11] has as its target Paired box protein Pax-6 (Homo sapiens) (UniProt P26367). Briefly: ATG_Pax6_CIS: Attagene CIS-FACTORIAL HepG2 Assay for human Paired Box 6 (PAX6) (AID 2282956). Particulars: HepG2 CIS-FACTORIAL PAX6 reporter transcription, RNA readout; actives raise or lower the signal. The procedure, abridged:
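Read-out is reporter transcript level, measured by RT-PCR with fluorescent primer extension and capillary electrophoresis after 24 h dosing of transfected HepG2 cells. Activity in either direction fitted relative to DMSO control.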

A short description of test [12]: ATG_PXRE_CIS: Attagene CIS-FACTORIAL HepG2 Assay for human Pregnane X Receptor Element (PXRE) (AID 2282957). Particulars: HepG2 Attagene CIS-FACTORIAL PXRE reporter, mRNA; actives raise or lower the signal. The procedure, abridged:
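Fluorescent capillary electrophoresis of amplified reporter cDNA gave the signal, collected 24 h after dosing HepG2 cells that held transfected cis-element reporter constructs.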

Test [13] can be described thus: ATG_PPRE_CIS: Attagene CIS-FACTORIAL HepG2 Assay for human Peroxisome Proliferator-activated Response Element (PPRE) (AID 2282958). The note with it: HepG2 PPRE cis-element reporter, Attagene transcription factor profiling; actives raise or lower the signal. An outline of the steps:
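Multiplexed reporter transcription units under cis-regulatory promoters were transfected into HepG2 cells to capture endogenous factor activity. A 24 h incubation preceded RNA isolation and fluorescent RT-PCR fragment analysis.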

Test [14] can be described thus: ATG_RORE_CIS: Attagene CIS-FACTORIAL HepG2 Assay for human RAR-related Orphan Receptor Element (RORE) (AID 2282959). Particulars: HepG2 Attagene cis-factorial RORE reporter, mRNA; actives raise or lower the signal. The procedure, abridged:
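Fluorescence intensity of reporter-specific cDNA fragments, separated by capillary electrophoresis, gives the signal. Source: HepG2 liver cells transiently transfected with cis-element reporters and exposed 24 h; DMSO-normalized bidirectional fit.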

A short description of test [15]: ATG_Sox_CIS: Attagene CIS-FACTORIAL HepG2 Assay for human SRY-box transcription factor (SOX) (AID 2282960). The note with it: HepG2 Attagene cis-factorial SOX reporter, mRNA; actives raise or lower the signal. The procedure, abridged:
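After 24 h of chemical treatment, transfected HepG2 reporter cells are lysed for total RNA. Transcript levels come from RT-PCR with labelled primer extension and capillary electrophoresis, analysed bidirectionally versus DMSO.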

The target in test [16] is Transcription factor Sp1 (Homo sapiens) (UniProt P08047). Briefly: ATG_Sp1_CIS: Attagene CIS-FACTORIAL HepG2 Assay for human Specificity Protein 1 (Sp1) (AID 2282961). The note with it: HepG2 Sp1 cis-reporter transcription, actives raise or lower the signal. The procedure, abridged:
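Sp1-driven reporter mRNA, read as capillary electrophoresis fluorescence after RT-PCR, in transiently transfected HepG2 cells dosed for 24 h; signal change in either direction relative to DMSO.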

The target of test [17] is Signal transducer and activator of transcription 3 (Homo sapiens) (UniProt P40763). Briefly: ATG_STAT3_CIS: Attagene CIS-FACTORIAL HepG2 Assay for human Signal Transducer and Activator of Transcription 3 (STAT3) (AID 2282963). The note with it: HepG2, Attagene cis-factorial STAT3 reporter transcription; actives raise or lower the signal. An outline of the steps:
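Readout: fluorescent reporter mRNA fragments resolved by capillary electrophoresis. Setup: HepG2 transfected with MRTUs reporting endogenous transcription-factor activity, dosed 24 h. Gain or loss of signal fitted bidirectionally against DMSO control.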

Test [18] is described as follows: ATG_TA_CIS: Attagene CIS-FACTORIAL HepG2 Assay for human TA Basal Promoter (AID 2282964). Particulars: HepG2 Attagene CIS-factorial TA basal promoter reporter; actives raise or lower the signal. The procedure, abridged:
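Transient MRTU transfection of HepG2 preceded 24 h compound exposure. Reporter mRNA levels were then read by RT-PCR with capillary electrophoresis, and this background-control endpoint was fitted bidirectionally to DMSO.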

Test [19] in a line: ATG_TCF_b_cat_CIS: Attagene CIS-FACTORIAL HepG2 Assay for human T-Cell-Factor with beta-catenin (TCF/b-cat) (AID 2282965). The note with it: HepG2 TCF/beta-catenin cis-reporter transcription, actives raise or lower the signal. An outline of the steps:
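Cells of the HepG2 line carry transiently transfected reporter units whose promoters respond to endogenous factors. Twenty-four hours post-dosing, reporter mRNA induction is measured by fluorescent RT-PCR and capillary electrophoresis, with DMSO as baseline.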

Test [20] can be described thus: ATG_SREBP_CIS: Attagene CIS-FACTORIAL HepG2 Assay for human Sterol Regulatory Element Binding (SREBP) (AID 2282962). The note with it: HepG2 Attagene cis-factorial SREBP reporter, mRNA; actives raise or lower the signal. The procedure, abridged: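 Endogenous SREBP activity read as cis-element-driven reporter transcript in transiently transfected HepG2, 24 h post-dosing; quantified via RT-PCR plus capillary electrophoresis of fluorescent fragments. Gain or loss of signal fitted relative to DMSO baseline.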

The structures appear in SMILES notation. Active and inactive are the calls of the source. Rule for the calls: active = hit-call score of the fitted dose curve at least 0.9, where 1 is the maximum; inactive = score below 0.9.

Chain of Transcription factor Sp1 (Homo sapiens) (P08047 whole entry, looked up): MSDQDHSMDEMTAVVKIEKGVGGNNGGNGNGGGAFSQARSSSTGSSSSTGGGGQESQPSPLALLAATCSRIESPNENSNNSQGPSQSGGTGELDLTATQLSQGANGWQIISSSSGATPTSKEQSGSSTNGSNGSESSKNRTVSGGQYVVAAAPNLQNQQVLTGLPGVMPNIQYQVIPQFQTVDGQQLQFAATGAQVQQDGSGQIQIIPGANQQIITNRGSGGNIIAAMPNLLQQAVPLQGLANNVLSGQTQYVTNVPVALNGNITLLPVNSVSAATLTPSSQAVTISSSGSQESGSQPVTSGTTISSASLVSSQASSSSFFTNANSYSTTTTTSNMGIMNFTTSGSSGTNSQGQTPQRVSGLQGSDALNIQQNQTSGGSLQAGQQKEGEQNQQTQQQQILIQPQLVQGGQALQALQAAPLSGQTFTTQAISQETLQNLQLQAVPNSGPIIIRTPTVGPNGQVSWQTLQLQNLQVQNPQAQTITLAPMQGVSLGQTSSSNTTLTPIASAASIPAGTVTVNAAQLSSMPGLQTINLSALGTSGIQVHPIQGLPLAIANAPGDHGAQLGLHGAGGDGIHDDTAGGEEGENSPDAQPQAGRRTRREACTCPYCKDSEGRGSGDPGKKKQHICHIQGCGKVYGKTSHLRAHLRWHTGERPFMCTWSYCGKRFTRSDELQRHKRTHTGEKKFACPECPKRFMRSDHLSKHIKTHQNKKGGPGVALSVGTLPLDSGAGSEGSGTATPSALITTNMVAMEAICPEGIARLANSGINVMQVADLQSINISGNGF
Chain of Signal transducer and activator of transcription 3 (Homo sapiens) (P40763 whole entry, looked up, the tested form may be a part): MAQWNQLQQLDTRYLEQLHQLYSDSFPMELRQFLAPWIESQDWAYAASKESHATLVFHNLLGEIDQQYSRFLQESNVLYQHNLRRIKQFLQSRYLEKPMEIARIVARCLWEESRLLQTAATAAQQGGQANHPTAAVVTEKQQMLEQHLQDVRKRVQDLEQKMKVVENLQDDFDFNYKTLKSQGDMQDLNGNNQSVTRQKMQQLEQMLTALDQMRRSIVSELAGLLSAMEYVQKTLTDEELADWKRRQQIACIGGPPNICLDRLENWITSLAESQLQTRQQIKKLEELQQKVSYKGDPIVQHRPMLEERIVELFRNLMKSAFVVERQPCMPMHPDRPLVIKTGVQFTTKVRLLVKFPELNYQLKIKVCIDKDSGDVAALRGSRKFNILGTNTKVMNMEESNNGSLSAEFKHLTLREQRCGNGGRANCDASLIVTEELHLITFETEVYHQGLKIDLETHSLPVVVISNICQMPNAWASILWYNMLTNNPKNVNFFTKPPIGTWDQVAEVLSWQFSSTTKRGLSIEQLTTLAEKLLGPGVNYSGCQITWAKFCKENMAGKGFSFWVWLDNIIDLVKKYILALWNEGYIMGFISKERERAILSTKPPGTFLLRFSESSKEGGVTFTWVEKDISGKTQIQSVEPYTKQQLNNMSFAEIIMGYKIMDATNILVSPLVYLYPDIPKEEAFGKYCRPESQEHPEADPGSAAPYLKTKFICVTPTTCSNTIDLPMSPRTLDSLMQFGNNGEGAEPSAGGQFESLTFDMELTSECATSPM
Chain of Hypoxia-inducible factor 1-alpha (Homo sapiens) (Q16665 whole entry, looked up): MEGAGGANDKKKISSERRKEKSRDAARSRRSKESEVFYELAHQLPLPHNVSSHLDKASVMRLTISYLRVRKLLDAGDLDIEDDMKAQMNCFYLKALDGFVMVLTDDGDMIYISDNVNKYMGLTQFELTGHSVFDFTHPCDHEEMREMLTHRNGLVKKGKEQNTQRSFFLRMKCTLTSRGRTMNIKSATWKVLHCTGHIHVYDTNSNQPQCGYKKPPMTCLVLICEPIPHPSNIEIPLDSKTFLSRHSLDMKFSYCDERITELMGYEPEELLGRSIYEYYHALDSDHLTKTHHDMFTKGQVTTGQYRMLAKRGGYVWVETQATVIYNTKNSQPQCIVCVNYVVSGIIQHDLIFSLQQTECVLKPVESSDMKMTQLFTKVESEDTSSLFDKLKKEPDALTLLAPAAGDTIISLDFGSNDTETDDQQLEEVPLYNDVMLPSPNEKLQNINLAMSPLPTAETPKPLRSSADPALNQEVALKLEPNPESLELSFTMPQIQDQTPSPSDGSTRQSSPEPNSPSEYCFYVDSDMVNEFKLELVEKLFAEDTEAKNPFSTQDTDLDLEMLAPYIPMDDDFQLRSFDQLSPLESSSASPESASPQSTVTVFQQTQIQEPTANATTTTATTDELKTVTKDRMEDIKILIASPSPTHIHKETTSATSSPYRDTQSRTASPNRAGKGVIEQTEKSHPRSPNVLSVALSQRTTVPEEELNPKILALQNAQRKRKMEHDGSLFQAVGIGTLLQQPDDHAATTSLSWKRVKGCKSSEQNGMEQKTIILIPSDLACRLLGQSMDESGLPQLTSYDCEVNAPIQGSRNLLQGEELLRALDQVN
Chain of Heat shock factor protein 1 (Homo sapiens) (Q00613 whole entry, looked up): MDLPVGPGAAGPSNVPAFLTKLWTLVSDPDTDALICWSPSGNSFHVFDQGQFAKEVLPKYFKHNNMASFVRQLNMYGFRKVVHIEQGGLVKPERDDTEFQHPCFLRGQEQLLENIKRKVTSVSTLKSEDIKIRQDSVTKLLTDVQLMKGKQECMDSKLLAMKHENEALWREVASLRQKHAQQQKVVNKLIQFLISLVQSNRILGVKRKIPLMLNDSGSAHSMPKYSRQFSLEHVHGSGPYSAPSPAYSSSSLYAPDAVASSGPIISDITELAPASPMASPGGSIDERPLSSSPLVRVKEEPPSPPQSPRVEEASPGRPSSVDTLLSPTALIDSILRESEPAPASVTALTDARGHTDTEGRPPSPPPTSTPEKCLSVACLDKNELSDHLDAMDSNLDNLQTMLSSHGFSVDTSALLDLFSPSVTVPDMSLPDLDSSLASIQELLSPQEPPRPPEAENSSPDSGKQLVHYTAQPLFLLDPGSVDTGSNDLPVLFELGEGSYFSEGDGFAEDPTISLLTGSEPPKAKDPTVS
Chain of Hepatocyte nuclear factor 6 (Homo sapiens) (Q9UBC0 whole entry, looked up): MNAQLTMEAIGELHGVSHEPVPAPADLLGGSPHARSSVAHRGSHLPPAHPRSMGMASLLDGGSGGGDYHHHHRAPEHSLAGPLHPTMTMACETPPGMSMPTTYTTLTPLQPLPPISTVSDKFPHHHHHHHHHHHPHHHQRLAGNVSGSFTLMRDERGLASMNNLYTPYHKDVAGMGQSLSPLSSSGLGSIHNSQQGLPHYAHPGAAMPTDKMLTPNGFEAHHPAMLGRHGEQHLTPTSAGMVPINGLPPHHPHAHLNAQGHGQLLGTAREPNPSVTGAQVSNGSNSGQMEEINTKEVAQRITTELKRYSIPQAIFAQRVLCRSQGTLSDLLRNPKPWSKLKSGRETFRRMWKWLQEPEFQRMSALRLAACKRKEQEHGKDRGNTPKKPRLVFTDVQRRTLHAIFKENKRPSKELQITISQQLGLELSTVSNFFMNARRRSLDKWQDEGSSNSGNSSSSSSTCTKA
Chain of Bile acid receptor (Homo sapiens) (Q96RI1 whole entry, looked up): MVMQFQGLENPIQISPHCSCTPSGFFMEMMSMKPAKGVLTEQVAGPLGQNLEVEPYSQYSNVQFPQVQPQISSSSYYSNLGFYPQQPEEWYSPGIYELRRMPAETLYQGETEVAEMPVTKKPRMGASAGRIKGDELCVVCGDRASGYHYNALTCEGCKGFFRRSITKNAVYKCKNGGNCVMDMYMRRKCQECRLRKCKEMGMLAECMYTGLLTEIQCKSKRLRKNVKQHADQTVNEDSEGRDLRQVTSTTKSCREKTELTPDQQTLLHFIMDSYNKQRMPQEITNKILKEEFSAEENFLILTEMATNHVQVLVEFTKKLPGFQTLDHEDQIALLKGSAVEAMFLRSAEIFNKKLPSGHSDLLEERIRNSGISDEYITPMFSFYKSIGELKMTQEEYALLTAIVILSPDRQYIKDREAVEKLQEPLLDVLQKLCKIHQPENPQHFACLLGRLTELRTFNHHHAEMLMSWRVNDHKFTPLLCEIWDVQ
Chain of Paired box protein Pax-6 (Homo sapiens) (P26367 whole entry, looked up): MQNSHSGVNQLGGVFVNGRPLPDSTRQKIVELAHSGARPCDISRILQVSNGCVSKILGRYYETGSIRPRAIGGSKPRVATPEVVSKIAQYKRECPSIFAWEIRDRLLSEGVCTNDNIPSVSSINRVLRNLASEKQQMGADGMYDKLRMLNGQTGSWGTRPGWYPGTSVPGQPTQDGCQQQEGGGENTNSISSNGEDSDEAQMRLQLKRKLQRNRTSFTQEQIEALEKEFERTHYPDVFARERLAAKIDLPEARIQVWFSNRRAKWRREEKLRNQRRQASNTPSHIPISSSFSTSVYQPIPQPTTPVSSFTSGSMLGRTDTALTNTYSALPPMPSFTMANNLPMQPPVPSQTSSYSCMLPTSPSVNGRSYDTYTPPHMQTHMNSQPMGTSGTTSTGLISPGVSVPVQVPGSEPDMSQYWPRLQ

`C=CC(=O)OCCC#N`: the AC50 (as a rule, the midpoint of the concentration-response curve, whichever way the signal moves) is 58.1 µM (active) in [1]; 64.2 µM (active) in test [2]; 70 µM (active) in test [3]; 56.6 µM (active) in [6]; 170 µM (active) in test [8]; 86.2 µM (active) in [9]. Further, the AC50 was 47.9 µM (active) in test [11], 62.5 µM (active) in test [12] and 41.1 µM (active) in test [15]. For the same compound, the compound was classed as inactive in test [4], in test [5], in [7], in test [10], in test [13] and in test [14]. Also, the call in test [16], in test [17], in [18] and in [19] was inactive.
For `CCOC(=O)CC(C)O` (stereo not drawn), the result in test [1], in test [2], in test [3], in test [4], in test [5] and in test [6] was inactive. In addition, the outcome in [7], in test [8], in test [9], in [10], in [11] and in [12] was inactive. Besides, the compound was called inactive in test [13], in test [14], in [15], in test [16], in [20] and in [17]. In addition, the outcome in [18] and in [19] was inactive.
For `CC(=O)Nc1ccc(C(=O)CCl)cc1`, the AC50 in test [1] was 33.4 µM (active); in test [3], 6.86 µM (active); in [9], 16.1 µM (active); in test [11], 9 µM (active); in test [15], 8.57 µM (active); in test [16] it was 8.32 µM (active). Besides, in test [20], the AC50 was 8.67 µM (active). In addition, the outcome in [2], in test [4], in test [5], in test [6], in test [7] and in test [8] was inactive. The compound was called inactive in [12], in [13], in [14], in test [17], in [18] and in test [19].

Values taken from PubChem BioAssay (EPA / NIEHS).
